This is one part of a sample in which hits are shown more often than they occur.
SARS PLP yeast – blocks SARS-CoV papain-like protease in a yeast assay; S. cerevisiae expressing SARS-CoV PLpro, growth rescue; Potency, µM (doses to about 32.9 µM), inactives show at the top dose activity, positive = growth rescue, actives largely listed as activators; 330,000 tested, 0.19% active; AID 485353; calls by dose curve; further: potency means the concentration at half of the fitted maximal effect; 0% is about no effect; nearly all actives have a fitted effect of over 55% in size
Shiga inhibitor – inhibitors of Shiga toxin in Vero cells; Vero cells, Shiga toxin protein synthesis inhibition reporter; inhibition, % at 38.7 µM; 290,000 tested, 9.2% active; in the data active means inhibition mostly above about 28%, no sharp cut-off; inactive means mostly below about 43%; further: 0% is about no effect
Tb PYK inh – blocks Trypanosoma brucei pyruvate kinase; Q57TT1; TbPYK enzyme, Kinase-Glo Plus ATP luminescence, 45 min; Potency, µM (highest dose often 76.8 µM), for inactives: at the highest dose activity, negative = inhibition, usual class: inhibitors; 410,000 tested, 0.12% active; AID 624173; further: potency means the concentration at half of the fitted maximal effect; on the % scale 0 is the no-effect control and ±100 the full control effect; nearly all actives have a fitted effect of over 50% in size
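Luminescence from Kinase-Glo Plus, added after a 45-minute room-temperature reaction, served as the end-point read-out. The enzyme and substrate were preincubated with compound before ADP (130 uM final) initiated turnover. Concentration-effect curves came from normalized qHTS data.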
NS1 inh – influenza NS1 inhibition; 270,000 tested, 0.4% active; Potency, µM (series often up to 46.1 µM), inactives show at the highest dose activity, positive = more growth; calls by dose curve; further: potency means the concentration at half of the fitted maximal effect; actives are rising curves; nearly all actives have a fitted effect of over 50% in size
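Recovery from NS1-induced slow growth read by OD600 in budding yeast switched to galactose assay medium (pH 6.0, -URA) at 1:100 dilution. Compound 23 nl per well; the matching strain lacking NS1 serves as control.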
LmPK inh – blocks Leishmania mexicana pyruvate kinase activity. Potency, µM (highest dose often 57.5 µM), for inactives: top-dose activity change, negative = inhibition, actives largely listed as inhibitors. Q27686. purified LmPK, Kinase-Glo ATP luminescence, 1 h. 290,000 tested, 0.37% active. AID 1721; further: potency means the concentration at half of the fitted maximal effect; on the % scale 0 is the no-effect control and ±100 the full control effect
Target sequence (Q27686 whole entry, looked up): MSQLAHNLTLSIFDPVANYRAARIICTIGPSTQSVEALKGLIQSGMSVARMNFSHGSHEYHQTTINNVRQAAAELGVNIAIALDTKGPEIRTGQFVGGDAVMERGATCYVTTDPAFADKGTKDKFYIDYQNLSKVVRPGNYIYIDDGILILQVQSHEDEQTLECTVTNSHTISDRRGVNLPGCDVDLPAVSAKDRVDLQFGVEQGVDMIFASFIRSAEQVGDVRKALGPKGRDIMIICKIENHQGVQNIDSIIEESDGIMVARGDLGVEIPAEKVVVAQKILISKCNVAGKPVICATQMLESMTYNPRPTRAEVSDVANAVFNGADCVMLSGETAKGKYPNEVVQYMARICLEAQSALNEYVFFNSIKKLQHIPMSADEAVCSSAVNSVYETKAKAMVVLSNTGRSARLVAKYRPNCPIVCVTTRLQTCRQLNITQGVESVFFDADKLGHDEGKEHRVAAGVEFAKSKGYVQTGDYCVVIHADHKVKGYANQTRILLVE
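ATP generated from ADP (0.1 mM) and PEP (0.5 mM) by 0.1 nM LmPK over 1 h at room temperature (pH 7.2 imidazole buffer) was detected by coupled luciferase luminescence. Values were normalized to uninhibited and no-enzyme wells.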
Cycloheximide cs – affects cycloheximide protein synthesis inhibition readout, counter-screen. 300,000 tested, 12% active. max response, %. cell reporter, cycloheximide protein synthesis inhibition counterscreen; in the data active means max response mostly above about 13%, no sharp cut-off; inactive means mostly below about 14%; further: read at 38.3 µM for the half of the compounds with a filed dose; 0% is about no effect
* marks the source's active call; other numbers are inactive results; ? = inconclusive; / = not tested or not shown; + = active, no number; ! = a repeat was not active. Unless noted, the call rests on the fitted dose curve; in most records, active means well fitted curve in the direction sought with a large enough effect; inconclusive means small, poorly fitted or top-dose-only effect, or another doubt; inactive means no such curve, though single readings can be large; an effect the other way counts as inactive or inconclusive.

SMILES	SARS PLP yeast	Shiga inhibitor	Tb PYK inh	NS1 inh	LmPK inh	Cycloheximide cs
C/C(Cc1ccccc1)=N\NC(=O)CNC(=O)c1ccccc1	-22%	-7	4%	2%	0%	-1
CCc1ccc(NC(=O)C2CCCN(S(=O)(=O)c3cccs3)C2)cc1 (configuration not stated)	0%	30	-18%	12%	1%	21*
O=C(CN1C(=O)NC2(CCc3ccccc32)C1=O)c1ccc(Br)cc1 (configuration not stated)	5%	/	5%	/	/	/
O=C(N/N=C/c1cccc([N+](=O)[O-])c1)c1nc2ccccc2c(=O)[nH]1	0%	33	1%	1%	-2%	19*
CC(=O)Nc1ccc(NC(=S)Nc2ccc(Br)cc2)cc1	-1%	0	-6%	-6%	0%	-2
Cc1cc(O)c(C(=O)/C=C/c2ccc(C(C)C)cc2)c(=O)o1	1%	66*	0%	-16%	-4%	53*
C[C@@H](O)CN(CCN(C[C@@H](C)O)C[C@@H](C)O)C[C@@H](C)O.O=[N+]([O-])O.[Cu]	/	/	/	-3%	/	/
CC(=O)c1ccc(NC(=O)c2cc(C)nc3ccccc23)cc1	0%	28	-7%	6%	1%	28*
COc1ccccc1N1CCN(/N=C(\C)c2ccc(O)cc2)CC1	1%	43*	-1%	14%	-7%	28*
COc1cc(/C=C(\C#N)c2ccccn2)ccc1OCc1ccccc1Cl	5%	2	0%	11%	5%	10
COC(=O)CC1C(=O)NCCN1C(=S)Nc1cccc(C)c1 (configuration not stated)	6%	-10	-5%	10%	-3%	-4
COc1ccccc1-c1c(C)nn2c(N)c(-c3ccccc3)cnc12	-6%	67*	5%	-51%	3%	39*
Cc1ccsc1C(=O)NCC(=O)OCc1ccccc1	-10%	61*	1%	-12%	-7%	30*
CS(=O)(=O)c1ccc2nc(NC(=O)CN3CCC(Cc4ccccc4)CC3)sc2c1	-1%	8	3%	-6%	1%	-6
Cc1ccc(NC(=O)N2CCCCCC2)c(C)c1	1%	62*	0%	15%	1%	50*
CCc1ccc(CN(C)C(=O)c2cc(COc3ccc(-n4cncn4)cc3)on2)cc1	7%	45	12%	0%	0%	19*
Cn1c(SCc2ccccc2F)nc2c([nH]c3ccccc32)c1=O	/	/	4%	/	/	/
O=[N+]([O-])c1cccc(N/N=C/c2cccc3ccccc23)c1	-48%	42*	-4%	-21%	0%	30*
Cn1c(CNC(=O)c2ccc3c(c2)OCO3)nnc1SCC(=O)Nc1ccccc1F	-2%	-3	-7%	6%	-5%	1
CN(C(=O)COC(=O)c1ccc2c(c1)OCO2)C1CCCCC1	-15%	/	19%	/	/	/
COc1ccc(C(CCN2CCOCC2)c2c(O)cc(OC)cc2OC)cc1 (configuration not stated)	4%	-11	0%	0%	-1%	-2
Cc1oc(-c2cc(F)ccc2F)nc1CN1CCCN(C(=O)c2ccco2)CC1	1%	-6	-2%	9%	4%	-4
COc1ccc(C2C(C(C)=O)=C(O)C(=O)N2c2ccccn2)cc1 (configuration not stated)	0%	1	0%	4%	0%	-3
O=C(c1ccc(COc2ccc(Cl)cc2)cc1)N1CCCCC1	-5%	91*	-7%	-59%	-14%	24*
O=c1nc2sc3ccccc3n2c(=O)n1-c1cccc(Cl)c1	8%	37	1%	0%	2%	19
SMILES	SARS PLP yeast	Shiga inhibitor	Tb PYK inh	NS1 inh	LmPK inh	Cycloheximide cs
O=C(Nc1ccc2c(c1)oc1ccccc12)c1ccc2c(c1)OCO2	-2%	73	4%	-4%	-1%	45*
O=C(O)CCn1cc(/C=C2\SC(=S)NC2=O)c(-c2ccccc2)n1	0%	-12	-5%	/	-15%	-1
O=C(Nc1cccc(-c2nn[nH]n2)c1)c1ccc(Br)s1	-3%	-24	-9%	-13%	-9%	23*
Cc1cccc(NC(=O)c2cc(=O)c3ccccc3o2)c1	-2%	27	-7%	-8%	2%	24*
CCc1c(C)nc(SCC(=O)c2ccc(C)c(C)c2)[nH]c1=O	-3%	44	-7%	-12%	3%	19*
O=C(NCc1ccco1)c1ccc2nc([C@@H]3O[C@H](CO)[C@H](O)[C@H](O)[C@H]3O)[nH]c2c1	/	/	1%	/	/	/
Cc1cc(S(=O)(=O)Cc2noc(-c3c(C)noc3C)n2)c(C)cc1Cl	0%	19	0%	-3%	-2%	-2
O=C(NNC(=O)c1cc([N+](=O)[O-])ccc1Cl)c1cccnc1	-4%	-3	9%	-13%	-4%	-1
COc1ccc(C(=O)N2CCn3c2nc2ccccc23)cc1	0%	-3	-6%	4%	-16%	15
CC(=O)c1cccc(NC(=O)c2cc(-c3ccco3)nc3ccccc23)c1	-4%	33*	7%	4%	0%	13
COC(=O)c1ccc(Nc2ncnc3c2cnn3C)cc1	/	/	-2%	/	/	/
O=C(Nc1c2c(nn1-c1ccc(Cl)cc1)CS(=O)(=O)C2)c1ccccc1F	/	/	3%	/	/	/
Nc1ccccc1-c1nc2ccccc2[nH]1	-13%	92*	-4%	-71%	-13%	45*
COc1ccc(NC(=O)N/C=C/c2ccccc2)cc1	-6%	103*	1%	/	1%	35*
CCc1nc2sc3c(=O)[nH]cnc3c2c2c1CSC(C)(C)C2	0%	-1	-21%	1%	-10%	-1
CC(C)n1cc(/C=N/Nc2ccc(Cl)c(C(=O)O)c2)c2ccccc21	-3%	/	/	15%	-2%	49*
CCCCC(=O)Nc1ccc(Cl)cn1	2%	35	-4%	-11%	1%	14
COc1ccc(NC(=O)C(C)n2nnc3sc(-c4ccccc4)cc3c2=O)cc1Cl (configuration not stated)	/	/	-7%	/	/	/
S=C(Nc1cccc(Br)c1)c1ccccc1	-90%	109*	-2%	-24%	2%	45*
Cc1c(NC(=O)c2cccs2)cccc1NC(=O)c1cccs1	/	2	-13%	16%	-1%	-2
O=C(NC(=S)NCC1CCCO1)c1ccco1 (configuration not stated)	3%	16	-4%	8%	5%	16
C/C(CC(=O)Nc1ccc(Br)cc1)=N\NC(=O)Cc1csc(N)n1	0%	27	3%	-2%	4%	29*
Cc1ccc(-n2ncc3ccccc3c2=O)cc1Cl	1%	114*	0%	9%	-10%	38*
Cc1cc2c(NCCc3ccccc3)ncnc2s1	-8%	65*	0%	-71%	2%	25*
COc1ccccc1-c1csc(C(C)(NC(C)=O)c2ccccc2)n1 (configuration not stated)	/	/	0%	/	/	/
Cc1ccc(N=Nc2c(N)nn(-c3ccccc3)c2N)cc1	-41%	91*	-1%	-16%	0%	63*
CN(C)c1ccc(-c2cccc(C3CC=CC4C3C(=O)N(Cc3ccccc3)C4c3ccc(C(F)(F)F)cc3)c2)cc1 (configuration not stated)	-1%	50	-2%	2%	-1%	14*!
CCOC(=O)C1=CN(CC2CCCCC2)CCC1=O	/	/	-3%	/	/	/
